NPR1 antag = Natriuretic polypeptide receptor (hNpr1) antagonism - Primary qHTS; actives 1.6% (n = 76,000); HEK293 hNpr1 GloSensor cGMP, ANP-stimulated luminescence; AID 1347048, 2019; Atrial natriuretic peptide receptor 1 (Homo sapiens), P16066; Potency, µM (titrated, usually from 46.3 µM), for the others: at the highest dose activity change, negative = inhibition, actives largely listed as inhibitors; also: % is scaled to controls: 0 for no effect and ±100 for the full control effect; nearly all actives have a fitted effect of over 60% in size
Target sequence (P16066 whole entry, looked up): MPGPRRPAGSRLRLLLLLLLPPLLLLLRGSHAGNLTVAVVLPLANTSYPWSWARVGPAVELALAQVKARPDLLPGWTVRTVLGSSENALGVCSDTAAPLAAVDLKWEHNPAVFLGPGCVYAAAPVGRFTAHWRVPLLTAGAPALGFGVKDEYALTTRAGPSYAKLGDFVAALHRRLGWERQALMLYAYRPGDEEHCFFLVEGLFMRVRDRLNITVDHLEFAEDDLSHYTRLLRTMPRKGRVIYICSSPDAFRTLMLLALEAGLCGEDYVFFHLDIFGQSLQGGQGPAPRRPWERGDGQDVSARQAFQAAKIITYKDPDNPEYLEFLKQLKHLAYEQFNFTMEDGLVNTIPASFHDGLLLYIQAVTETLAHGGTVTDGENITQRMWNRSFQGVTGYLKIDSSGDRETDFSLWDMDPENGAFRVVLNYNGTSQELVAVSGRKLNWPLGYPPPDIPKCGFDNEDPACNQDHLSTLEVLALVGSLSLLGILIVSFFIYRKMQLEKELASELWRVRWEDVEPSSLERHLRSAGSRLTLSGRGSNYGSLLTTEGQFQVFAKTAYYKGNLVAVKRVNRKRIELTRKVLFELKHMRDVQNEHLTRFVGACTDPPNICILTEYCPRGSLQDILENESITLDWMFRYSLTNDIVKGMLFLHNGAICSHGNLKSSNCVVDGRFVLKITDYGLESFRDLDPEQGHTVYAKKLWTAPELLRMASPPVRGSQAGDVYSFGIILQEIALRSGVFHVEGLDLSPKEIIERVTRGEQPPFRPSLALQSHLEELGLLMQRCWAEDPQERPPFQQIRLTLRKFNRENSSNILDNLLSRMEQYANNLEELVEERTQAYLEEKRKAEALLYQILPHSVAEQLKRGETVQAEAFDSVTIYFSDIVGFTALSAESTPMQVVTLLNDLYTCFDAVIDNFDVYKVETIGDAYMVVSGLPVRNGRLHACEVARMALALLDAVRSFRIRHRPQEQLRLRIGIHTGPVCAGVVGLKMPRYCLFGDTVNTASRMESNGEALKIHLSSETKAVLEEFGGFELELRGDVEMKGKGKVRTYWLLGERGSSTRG
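Compound pre-incubated 30 min at room temperature on GloSensor-loaded HEK293 cells stably carrying hNpr1 and the pGS-40F cGMP biosensor. Stimulation uses hNppA at 0.1 nM final; luminescence is taken at baseline and 20 min post-agonist.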
HEK cytotox = Cytotoxic Profiling in HEK 293 Cell Line of Diverse Libraries Using Quantitative High-Throughput Screening. HEK 293 viability, ATP luminescence (CellTiter-Glo), 48-72 h. actives 6.6% (n = 94,000). Potency, µM (highest dose often 115 µM), for the others: at the top dose activity change, negative = cytotoxicity, actives largely listed as inhibitors; active = well fitted curve in the direction sought with a large enough effect; inconclusive = small, poorly fitted or top-dose-only effect, or another doubt; inactive = no such curve, though single readings can be large; an effect the other way counts as inactive or inconclusive; also: % is scaled to controls: 0 for no effect and ±100 for the full control effect; nearly all actives have a fitted effect of over 60% in size
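HEK 293 cells seeded at 250 cells/well were exposed to compound for 48 or 72 hr at 37 degree Celsius. Viability taken as ATP content by CellTiter-Glo luminescence.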
Luciferase inh = Firefly luciferase inhibition profiling of diverse chemical library using quantitative high-throughput screening | Luciferin 4-monooxygenase (Photinus pyralis), P08659 | purified P. pyralis luciferase, luminescence, biochemical | Potency, µM (top dose mostly 115 µM), usual class: inhibitors | actives 2.5% (n = 76,000) | AID 1347043, 2019; active = well fitted curve in the direction sought with a large enough effect; inconclusive = small, poorly fitted or top-dose-only effect, or another doubt; inactive = no such curve, though single readings can be large; an effect the other way counts as inactive or inconclusive; also: % is scaled to controls: 0 for no effect and ±100 for the full control effect; nearly all actives have a fitted effect of over 65% in size
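Biochemical qHTS: compound (6-point titration) added to 10uM D-luciferin plus 10uM ATP in Tris acetate pH 7.5 buffer with Mg, Tween-20 and BSA, then purified enzyme at 10nM; light output imaged.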
3T3 cytotox = Cytotoxic Profiling in NIH 3T3 Cell Line of Diverse Libraries Using Quantitative High-Throughput Screening; NIH 3T3 viability, CellTiter-Glo ATP luminescence, 48-72 h; Potency, µM (series often up to 96.7 µM), inactives show at the top dose activity change, negative = cytotoxicity, usual class: inhibitors; actives 4.3% (n = 94,000); AID 1345082, 2018; active = well fitted curve in the direction sought with a large enough effect; inconclusive = small, poorly fitted or top-dose-only effect, or another doubt; inactive = no such curve, though single readings can be large; an effect the other way counts as inactive or inconclusive; also: % is scaled to controls: 0 for no effect and ±100 for the full control effect; nearly all actives have a fitted effect of over 55% in size
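Cells were seeded at 400 per well, treated with pin-transferred compound, and kept 48 or 72 hr at 37 °C before CellTiter-Glo addition and luminescence imaging of cellular ATP.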
NPR1 antag cnf = Natriuretic polypeptide receptor (hNpr1) antagonism - Confirmation; HEK293 hNpr1 cGMP GloSensor luminescence, ANP-stimulated; AID 1347044, 2019; Potency, µM (highest dose often 57.6 µM), for the others: at the top dose activity change, negative = inhibition, usual class: inhibitors; shares compounds with NPR1 antag; actives 76% (n = 1,400); also: nearly all actives have a fitted effect of over 70% in size
Npr2 selectivity = Natriuretic polypeptide receptor (hNpr2) antagonism - Subtype selectivity assay; Potency, µM (top dose mostly 57.6 µM), for inactives: at the top dose activity change, negative = inhibition, actives largely listed as inhibitors; shares compounds with NPR1 antag; actives 67% (n = 1,400); AID 1347046, 2019; HEK293 hNpr2 GloSensor cGMP luminescence, CNP-stimulated; also: nearly all actives have a fitted effect of over 70% in size
FLuc counter = Natriuretic polypeptide receptor (hNpr1) antagonism - Confirmation firefly luciferase (FLuc) inhibition counterscreen; actives 0.7% (n = 1,400); purified FLuc enzyme, luminescence, Km substrate; shares compounds with NPR1 antag; AID 1347047, 2019; Potency, µM (series often up to 57.6 µM), for the others: at the highest dose activity change, negative = inhibition, hits mostly inhibitors; active = well fitted curve in the direction sought with a large enough effect; inconclusive = small, poorly fitted or top-dose-only effect, or another doubt; inactive = no such curve, though single readings can be large; an effect the other way counts as inactive or inconclusive; also: 0% is about no effect
GloSensor cGMP = Natriuretic polypeptide receptor (hNpr1) antagonism - Counterscreen GloSensor control cell line; shares compounds with NPR1 antag; HEK293 GloSensor cGMP, SNP-stimulated, luminescence; Potency, µM (doses to about 57.6 µM), without a hit: top-dose activity change, negative = inhibition, most hits filed as inhibitors; actives 69% (n = 1,400); AID 1347051, 2019; also: % is scaled to controls: 0 for no effect and ±100 for the full control effect; nearly all actives have a fitted effect of over 70% in size
* = called active by the depositor; i = inactive; ? = inconclusive; . = no result shown; [ ] = another dose, or the depositor's remark. Hits are enriched below; roughly 11% of the tested compounds scored in any of these assays. Unless noted, calls follow the shape of the full dose curve. Potency is read from the fitted curve at half-maximal effect.

SMILES	NPR1 antag	HEK cytotox	Luciferase inh	3T3 cytotox	NPR1 antag cnf	Npr2 selectivity	FLuc counter	GloSensor cGMP
Cn1cc(-c2ccc(O)c(F)c2)c2nc(COc3ccc(Cl)cc3)cn2c1=O	14.1µM*	31.6µM*	i	31.6µM*	31.4µM*	31.4µM*	?	28µM*
COC[C@@H]1CN(Cc2cccc(C#N)c2)C[C@H]1c1ccncc1	0.5%	-46.4%	i	?	.	.	.	.
CCNC(=O)N1CCOc2ccc(CCC(=O)Nc3ccc(C)cc3)cc2C1	11.2µM*	?	i	?	15.3µM*	19.3µM*	-14.7%	12.2µM*
COc1ccc(C(=O)N2CCC3(CC2)NCCc2c3[nH]c3ccccc23)c(OC)n1	-9.8%	?	i	?	.	.	.	.
Cc1nc(-c2ccc(OC3CCN(C(=O)c4cc(C)n(C)n4)C3)cc2)no1 (stereo unspecified)	?	?	i	?	?	?	1.2%	?
Cc1cnc(CC2CCN(C(=O)Nc3ccc4c(c3)OCCO4)C2)n1C1CC1 (stereo unspecified)	.	-3.0%	.	-16.5%	.	.	.	.
O=C(NCCCn1ccnc1)c1nc(-c2ccccc2)cc2[nH]ccc12	?	?	i	?	?	?	2.8%[86.2 µM]	-19.3%[86.2 µM]
O=C(Nc1ccc(Cl)cc1)c1nc2c(o1)CCN(Cc1ccc(F)cc1F)CC2	3.16µM*	?	i	?	7.03µM*	8.86µM*	1.8%[86.2 µM]	7.89µM*
O=C(c1ccc(F)cc1Cl)N1CCC(Cc2nc(-c3ccc(F)cc3)no2)CC1	3.16µM*	31.6µM*	i	?	3.06µM*	3.06µM*	4.4%	3.06µM*
COCc1nc(-c2ccc(OC3CCN(Cc4ccc(C(F)(F)F)cc4)C3)cc2)no1 (stereo unspecified)	7.94µM*	?	i	?	8.62µM*	10.9µM*	2.5%	7.69µM*
O=C(c1ccc(F)c(Cl)c1)N1CCC(Cc2nc(-c3cnccn3)no2)CC1	?	?	i	31.6µM*	21.7µM*	?	-0.2%	19.3µM*
O=C(Nc1ccc(Cl)cc1)c1nc2c(o1)CCN(Cc1cccc(F)c1F)CC2	3.55µM*	31.6µM*	i	?	6.27µM*	9.94µM*	-5.6%[86.2 µM]	7.03µM*
CS(=O)(=O)N1Cc2ccccc2CC2(CCN(Cc3ccccn3)C2)C1 (stereo unspecified)	.	-6.7%	.	-5.4%	.	.	.	.
CCC1(N2CCN(S(=O)(=O)c3ccc(F)c(C)c3)CC2)CCN(C(=O)NC)C1 (stereo unspecified)	-3.4%	-14.9%	i	?	.	.	.	.
O=C(Nc1ccc(F)cc1)c1cc2n(n1)CC(c1ccc3c(c1)OCO3)OC2 (stereo unspecified)	12.6µM*	?	i	?	21.7µM*	34.3µM*	-15.6%	?
Cc1cccc(CN2CCNc3cnc(-c4ccccc4)cc3C2)c1	-25.5%[70.6 µM]	?	i	?	.	.	.	.
COc1ccc(CCC(=O)N2CCC(Cc3nc(-c4ccccc4)no3)CC2)cc1	10µM*	35.5µM*	i	?	12.2µM*	15.3µM*	2.2%	12.2µM*
COc1ccc(-c2cccc(C(=O)NCC(F)F)c2)nn1	.	-7.4%[172 µM]	.	-21.2%[138 µM]	.	.	.	.
O=C(c1cccc(Br)c1)N1CCN(c2cc(-c3cccs3)[nH]n2)CC1	-29.7%	?	i	?	?	?	-2.2%	-10.7%
COc1ccccc1CN1C[C@@H](CO)[C@H](c2ccncc2)C1	1.9%	-6.8%	i	-20.9%	.	.	.	.
CCc1ccc(C(=O)N2CCC(Cc3nc(-c4ccc(F)cc4)no3)CC2)cc1	1.26µM*	?	i	?	1.53µM*	1.72µM*	4.2%	1.53µM*
Cc1ccc(S(=O)(=O)Nc2ccc3c(c2)CN(CCc2ccc(F)cc2)C(=O)C(C)O3)cc1F (stereo unspecified)	-18.3%	?	i	?	.	.	.	.
Cn1ncc2c(C(=O)NCC3CC3)cc(-c3cccc(C(F)(F)F)c3)nc21	.	i	.	-0.4%	.	.	.	.
COc1ccc(-c2noc(CC3CCN(C(=O)Cc4ccc(OC)c(Cl)c4)CC3)n2)cc1	12.6µM*	?	i	?	24.3µM*	24.3µM*	0.4%	17.2µM*
CC(C)C(=O)N1CCC2(CC1)CC(N(Cc1ccc(F)cc1)C1CC1)CCO2 (stereo unspecified)	-24.4%	?	i	-24.0%	-19.0%	-15.7%	0.9%	-3.0%
SMILES	NPR1 antag	HEK cytotox	Luciferase inh	3T3 cytotox	NPR1 antag cnf	Npr2 selectivity	FLuc counter	GloSensor cGMP
COc1ccc(-c2noc(CC3CCN(C(=O)c4cc(F)ccc4Cl)CC3)n2)cc1	10µM*	?	i	?	12.2µM*	13.7µM*	0.3%	10.9µM*
COc1ccccc1Nc1cnc2ccc(-c3cccc(CO)c3)nn12	?	?	i	?	.	.	.	.
CNC(=O)c1cc(-c2ccccc2C)cc2c1OCCN2Cc1cccnc1	?	?	i	?	?	?	2.2%[86.2 µM]	-17.8%[86.2 µM]
O=C(c1ccncc1)N1CC(N(Cc2ccncc2)CC2CC2)C1	.	-8.4%	.	?	.	.	.	.
O=c1[nH]c(C2CCCN(Cc3cccc(Cl)c3)C2)nc2ccc(F)cc12 (stereo unspecified)	-19.7%	?	i	?	.	.	.	.
COc1ccc(C(=O)N2CCCC(c3nn(-c4ccccn4)c(=O)[nH]3)C2)cc1 (stereo unspecified)	.	i	.	i	.	.	.	.
O=C(Nc1cccc(C(F)(F)F)c1)N1CCCC(Cn2cnc3cccnc32)C1 (stereo unspecified)	-3.3%	?	i	-18.7%	.	.	.	.
